Results on 30 compounds are retold here after PubChem BioAssay AID743363 (Broad Institute, 2014).

Structures are written as SMILES. A number with no mark means an inactive call. How the calls were made is not given here.

A short description of the test: BioD-coupled fluorescence displacement counter-assay – biochemical, dry powder samples, counter-screen, dose response (AID 743363). The following applies: FL-DTB/streptavidin fluorescence displacement counter-screen; series mostly up to 10 µM; activity, interference signal: at the top concentration. (In general: A counterscreen serves to expose hits that act by an unwanted route or on another target.)
With `CN1c2ccc(-c3cccc(F)c3)cc2[C@H]2[C@H](CCN2C(=O)CCCCCCC(=O)O)[C@H]1CO`, the “activity, interference signal” value was -0.397%. Regarding `CN1c2ccc(-c3cccc(F)c3)cc2[C@@H]2[C@@H](CCN2C(=O)c2ccc3c(c2)OCO3)[C@@H]1CO`, the “activity, interference signal” value is -1.78% [at 5.6 µM].

Take `CC(=O)c1ccc(N2CCN(C(=O)Nc3ccc4c(c3)OCO4)CC2)cc1`: the “activity, interference signal” value was 1.39%.

Turning to `CC(=O)c1ccc(N2CCN(C(=O)c3ccc4c(c3)OC(F)(F)O4)CC2)cc1`, the “activity, interference signal” value was 0.02%. In the case of `CNC(=O)c1ccc(N2CCN(C(=O)c3ccc4c(c3)OCO4)CC2)cc1`, the “activity, interference signal” value was 2.15%. As to `N#Cc1ccc(N2CCN(C(=O)c3ccc4c(c3)OCO4)CC2)cc1`, the “activity, interference signal” value was 1.76%.

For `CN1c2ccc(-c3cccc(F)c3)cc2[C@H]2[C@H](CCN2C(=O)CCCCCCN)[C@H]1CO`, the “activity, interference signal” value was -2.8%. Regarding `CC(=O)c1ccc(N2CCN(C(=O)c3ccccc3Cl)CC2)cc1`, the “activity, interference signal” value is -0.682%. On to `CC(=O)c1ccc(N2CCN(C(=O)c3ccc4c(c3)OC(C)(C)O4)CC2)cc1`, for which the “activity, interference signal” value was 1.9%. The result for `CCC(=O)N1CC[C@@H]2[C@@H](CO)N(C)c3ccc(-c4ccc(F)cc4)cc3[C@@H]21` reads -2.82% [at 4.6 µM]; that for `COc1ccccc1NC(=O)N1CC[C@@H]2[C@@H](CO)N(C)c3ccc(-c4cccc(F)c4)cc3[C@@H]21`, -1.86%.

Consider `CC(=O)c1ccc(NCCNC(=O)c2ccc3c(c2)OCO3)cc1`, for which the “activity, interference signal” value is 0.593%. In the case of `CCCNC(=O)N1CC[C@@H]2[C@@H](CO)N(C)c3ccc(-c4ccc(F)cc4)cc3[C@@H]21`, the “activity, interference signal” value is 0.052%. Turning to `CC(=O)c1ccc(N2CCN(C(=O)c3cc4c(cn3)OCO4)CC2)cc1`, the “activity, interference signal” value is 2.16%. Regarding `CC(C)NC(=O)N1CC[C@@H]2[C@@H](CO)N(C)c3ccc(-c4ccc(F)cc4)cc3[C@@H]21`, the “activity, interference signal” value was -2.03%. Consider `O=C(c1ccc2c(c1)OCO2)N1CCN(c2ccc(S(=O)(=O)C(F)F)cc2)CC1`, for which the “activity, interference signal” value is 3.47%. With `CN1c2ccc(-c3ccc(F)cc3)cc2[C@H]2[C@H](CCN2C(=O)Nc2ccc(F)cc2)[C@H]1CO` the figure was -3.2%. With `CCCCCCCC(=O)N1CC[C@@H]2[C@@H](CO)N(C)c3ccc(-c4cccc(F)c4)cc3[C@@H]21`, the “activity, interference signal” value was -1.81%. Consider `CS(=O)(=O)c1ccc(N2CCN(C(=O)c3ccc4c(c3)OCO4)CC2)cc1`, for which the “activity, interference signal” value was -0.775%. With `COc1cccc(NC(=O)N2CC[C@@H]3[C@@H](CO)N(C)c4ccc(-c5cccc(F)c5)cc4[C@@H]32)c1` the figure was 0.165%; with `CN1c2ccc(-c3cccc(F)c3)cc2[C@H]2[C@H](CCN2C(=O)Nc2ccccc2F)[C@H]1CO`, 0.917%. As to `COC(=O)CCCCCCC(=O)N1CC[C@@H]2[C@@H](CO)N(C)c3ccc(-c4cccc(F)c4)cc3[C@@H]21`, the “activity, interference signal” value was -5.08%. For the compound `O=C(c1ccc2c(c1)OCO2)N1CCN(c2ccc(C(F)(F)F)cc2)CC1`, the “activity, interference signal” value was -1.48%. `O=C(c1ccc2c(c1)OCO2)N1CCN(c2ccc(S(=O)(=O)C(F)(F)F)cc2)CC1`: the “activity, interference signal” value was -1.88%.

As for `CC(=O)c1ccc(N2CCN(C(=O)c3ccc4ocnc4c3)CC2)cc1`, the “activity, interference signal” value is 3.93%. For `O=C(c1ccc2c(c1)OCO2)N1CCN(c2ccc(OC(F)(F)F)cc2)CC1`, the “activity, interference signal” value was -5.37%. With `CC(=O)c1ccc(N2CCN(C(=O)c3ccc(Cl)c(Cl)c3)CC2)cc1`, the “activity, interference signal” value is 2.22%. The result for `COc1ccc(C(=O)N2CCN(c3ccc(C(C)=O)cc3)CC2)cc1OC` reads 2.26%.

Turning to `CNS(=O)(=O)c1ccc(N2CCN(C(=O)c3ccc4c(c3)OCO4)CC2)cc1`, the “activity, interference signal” value was -1.07%. The result for `CC(=O)c1ccc(N2CCN(C(=O)c3cc(Cl)c4c(c3)OCO4)CC2)cc1` reads -6.36%.
